# Laboratory results: PubChem BioAssay (Tox21)
# Where “and” joins values, the source holds several entries; their conditions need not be identical. Equal entries are not always repeated. Results filed as inconclusive are left out. Where a call stands in place of a potency, no number is given. More than one record can exist for a structure, and the calls need not agree. Calls of active or inactive are those of the source. Unless noted, calls come from the whole dose curve; as a rule, active = well fitted curve in the direction sought with a large enough effect in the repeat runs; inconclusive = weak or mixed curves; inactive = no such curve, though single readings can be large; an effect the other way counts as inactive or inconclusive.
# Experiments:
# [1] = qHTS assay to identify small molecule antagonists of the thyroid receptor (TR) signaling pathway - cell viability counter screen (AID 743064); note: nearly all actives have a fitted effect of over 50% in size
# Method in brief: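 Compounds were tested on GH3.TRE-Luc cells in the presence of T3 at 1 nM final. Following 23.5 h at 37 °C, cell viability was quantified by CellTiter-Fluor.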
# [2] = qHTS assay to identify small molecule antagonists of the thyroid receptor (TR) signaling pathway (AID 743065); note: series mostly up to about 70 µM; nearly all actives have a fitted effect of over 55% in size
# Method in brief: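 GH3.TRE-Luc rat pituitary cells (two TREs driving luciferase) were dosed with compound, then stimulated with 1 nM T3 (final) for 23.5 h at 37 C. ONE-Glo luminescence was the read-out, with CellTiter-Fluor fluorescence as the cytotoxicity counter-screen.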
# [3] = tested on: thyroid hormone receptor (rat, GH3 cells); assay: qHTS assay to identify small molecule agonists of the thyroid receptor (TR) signaling pathway (AID 743066; calls by dose curve)
# [4] = qHTS assay to identify small molecule antagonists of the estrogen receptor alpha (ER-alpha) signaling pathway - cell viability counter screen (AID 743074; calls by dose curve;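 note: HEK293 cells carrying ER-alpha-UAS-bla reporter stimulated with 17beta-estradiol; nearly all actives have a fitted effect of over 45% in size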)
# [5] = qHTS assay to identify small molecule antagonists of the estrogen receptor alpha (ER-alpha) signaling pathway using the BG1 cell line - cell viability counter screen (AID 743081);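 note: compound given together with 17beta-estradiol as the ER stimulus; series mostly up to about 70 µM; nearly all actives have a fitted effect of over 45% in size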
# Aromatase (Homo sapiens) = Aromatase (Homo sapiens) (UniProt P11511); assay: qHTS assay to identify aromatase inhibitors (AID 743083); note: series mostly up to about 70 µM; nearly all actives have a fitted effect of over 55% in size
# [6] = qHTS assay to identify aromatase inhibitors - cell viability counter screen (AID 743084);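 note: cells stimulated with testosterone during compound exposure; nearly all actives have a fitted effect of over 55% in size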
# [7] = biological target: Aryl hydrocarbon receptor (Homo sapiens) (UniProt P35869); assay: qHTS assay to identify small molecule that activate the aryl hydrocarbon receptor (AhR) signaling pathway (AID 743085); note: nearly all actives have a fitted effect of over 15% in size; note: potency is the fitted concentration of half-maximal effect;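 for activation: HG2L7.5c1 human HepG2 liver cells with stably integrated DRE-driven firefly reporter; series mostly up to about 70 µM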
# Method in brief: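 24 h compound exposure, 37C, HepG2-derived HG2L7.5c1 cells with DRE-responsive luciferase. Readouts: fluorescence viability, then luminescence at room temperature after 30 min.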
# [8] = qHTS assay to identify small molecule that activate the aryl hydrocarbon receptor (AhR) signaling pathway - cell viability counter screen (AID 743086);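 note: HepG2 liver cells carrying the AhR DRE luciferase reporter; series mostly up to about 70 µM; nearly all actives have a fitted effect of over 45% in size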
# Method in brief: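 HepG2-AhR-luc (HG2L7.5c1) cells, 4000/well, treated 24 h at 37 C with compound; viability measured as CellTiter-Fluor fluorescence after 30 min in the same wells as the luciferase read.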
# [9] = biological target: Peroxisome proliferator-activated receptor gamma (Homo sapiens) (UniProt P37231); assay: qHTS assay to identify small molecule agonists of the peroxisome proliferator-activated receptor gamma (PPARg) signaling pathway (AID 743094; active = well fitted activation curve with a large enough effect in the signal ratio in the repeat runs, not every such curve was filed as active; the % refers to the signal ratio)
# Method in brief: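 Compounds dissolved in DMSO were added to PPARg UAS-bla HEK293H cells for 17 h at 37C, and reporter expression was quantified by fluorescence intensity after 1 h with LiveBLAzer B/G FRET substrate.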
# [10] = biological target: Peroxisome proliferator-activated receptor gamma (Homo sapiens) (UniProt P37231); assay: qHTS assay to identify small molecule antagonists of the peroxisome proliferator-activated receptor gamma (PPARg) signaling pathway (AID 743191; calls by dose curve; note: series mostly up to about 63 µM; nearly all actives have a fitted effect of over 30% in size)
# Method in brief: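 GeneBLAzer PPARg UAS-bla HEK293H cells, 5 h post-plating, exposed to compounds 17 h at 37C. LiveBLAzer B/G FRET substrate added for 1 h at room temperature; beta-lactamase reporter read by fluorescence intensity.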
# [11] = qHTS assay for small molecule agonists of the antioxidant response element (ARE) signaling pathway (AID 743202; active = well fitted activation curve with a large enough effect in the signal ratio in the repeat runs, not every such curve was filed as active; the % refers to the signal ratio)
# Method in brief: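 ARE-bla HepG2 cells (beta-lactamase reporter under the antioxidant response element), plated 5 hours, then exposed to compounds 16 hours at 37 C. LiveBLAzer B/G FRET substrate added for 2 hours at room temperature; fluorescence intensity read.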
# [12] = qHTS assay for small molecule agonists of the antioxidant response element (ARE) signaling pathway - cell viability counter screen (AID 743203; calls by dose curve; note: nearly all actives have a fitted effect of over 55% in size)
# Method in brief: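 Following 16 hrs of compound treatment at 37C, HepG2 cells with an ARE-controlled beta-lactamase gene were lysed with CellTiter-Glo. Luminescence was read after 30 min at room temperature.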
# [13] = qHTS assay for small molecule activators of the heat shock response signaling pathway - cell viability counter screen (AID 743209); note: nearly all actives have a fitted effect of over 50% in size
# Method in brief: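 Readout: CellTiter-Glo luminescence, 30 min at room temperature. System: HSE-bla HeLa cells, 1500/well, plated overnight. Treatment: compounds in DMSO, 5 h at 37 C.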
# [14] = qHTS assay for small molecule activators of the heat shock response signaling pathway (AID 743210; active = well fitted activation curve with a large enough effect in the signal ratio in the repeat runs, with a control signal flat, not every such curve was filed as active; the % refers to the signal ratio; note: series mostly up to about 63 µM)
# Method in brief: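 HSE-bla HeLa cells (beta-lactamase reporter under heat shock response elements), plated overnight, then exposed to compounds 5 h at 37 C; LiveBLAzer B/G FRET substrate added, 2.5 h at room temperature, fluorescence intensity read.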
# [15] = biological target: Estrogen receptor (Homo sapiens) (UniProt P03372); assay: qHTS assay to identify small molecule antagonists of the estrogen receptor alpha (ER-alpha) signaling pathway (AID 743069; active = well fitted curve in the direction sought with a large enough effect in the signal ratio in the repeat runs, not every such curve was filed as active; the % refers to the signal ratio)
# Method in brief: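 HEK293 ER-alpha-UAS-bla GripTite cells, held overnight in 2% charcoal-stripped FBS, 5,000 cells/well, preincubated 4 h, then compound plus 17beta-estradiol for 18 h at 37C. Beta-lactamase read by LiveBLAzer B/G FRET substrate, 2 h at room temperature.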
# [16] = biological target: Estrogen receptor (Homo sapiens) (UniProt P03372); assay: qHTS assay to identify small molecule agonists of the estrogen receptor alpha (ER-alpha) signaling pathway (AID 743075; calls by dose curve)
# [17] = biological target: Estrogen receptor (Homo sapiens) (UniProt P03372); assay: qHTS assay to identify small molecule agonists of the estrogen receptor alpha (ER-alpha) signaling pathway using the BG1 cell line (AID 743079); note: nearly all actives have a fitted effect of over 20% in size
# [18] = qHTS assay to identify small molecule antagonists of the estrogen receptor alpha (ER-alpha) signaling pathway using the BG1 cell line (AID 743080; calls by dose curve;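 note: BG1 cells stimulated with 17beta-estradiol alongside compound; series mostly up to about 70 µM; nearly all actives have a fitted effect of over 25% in size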)
# Method in brief: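 BG1-Luc-4E2 cells (endogenous full-length ER-alpha, 4xERE luciferase) hormone-starved 5 days in charcoal-stripped FBS, plated 4,000/well for 24 h, then compound plus 17beta-estradiol for 21.5 h at 37 C; ONE-Glo luminescence read.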
# [19] = qHTS assay to identify small molecule antagonists of the peroxisome proliferator-activated receptor gamma (PPARg) signaling pathway - cell viability counter screen (AID 743194); note: nearly all actives have a fitted effect of over 55% in size
# Method in brief: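 Cytotoxicity counter screen in PPARg-bla HEK293H cells, same wells as reporter assay. Compounds plus 50 nM rosiglitazone (final) for 17 h at 37 C, then viability read by CellTiter-Glo luminescence.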
# Sequence of Peroxisome proliferator-activated receptor gamma (Homo sapiens) (P37231 whole entry, looked up): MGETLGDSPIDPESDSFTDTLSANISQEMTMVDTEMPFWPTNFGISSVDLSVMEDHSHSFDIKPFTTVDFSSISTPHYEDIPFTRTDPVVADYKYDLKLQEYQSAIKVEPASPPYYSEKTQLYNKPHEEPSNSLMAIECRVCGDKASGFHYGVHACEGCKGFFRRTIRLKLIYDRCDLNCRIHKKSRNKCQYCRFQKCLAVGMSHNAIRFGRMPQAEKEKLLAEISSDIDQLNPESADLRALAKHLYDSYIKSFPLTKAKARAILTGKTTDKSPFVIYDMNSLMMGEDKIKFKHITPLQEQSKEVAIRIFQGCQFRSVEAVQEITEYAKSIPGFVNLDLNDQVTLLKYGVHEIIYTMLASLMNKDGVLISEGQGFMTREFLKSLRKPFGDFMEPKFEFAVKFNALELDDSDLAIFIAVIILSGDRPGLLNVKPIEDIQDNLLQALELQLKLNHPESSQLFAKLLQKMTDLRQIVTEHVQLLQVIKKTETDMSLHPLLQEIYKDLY
# Sequence of Estrogen receptor (Homo sapiens) (P03372 whole entry, looked up): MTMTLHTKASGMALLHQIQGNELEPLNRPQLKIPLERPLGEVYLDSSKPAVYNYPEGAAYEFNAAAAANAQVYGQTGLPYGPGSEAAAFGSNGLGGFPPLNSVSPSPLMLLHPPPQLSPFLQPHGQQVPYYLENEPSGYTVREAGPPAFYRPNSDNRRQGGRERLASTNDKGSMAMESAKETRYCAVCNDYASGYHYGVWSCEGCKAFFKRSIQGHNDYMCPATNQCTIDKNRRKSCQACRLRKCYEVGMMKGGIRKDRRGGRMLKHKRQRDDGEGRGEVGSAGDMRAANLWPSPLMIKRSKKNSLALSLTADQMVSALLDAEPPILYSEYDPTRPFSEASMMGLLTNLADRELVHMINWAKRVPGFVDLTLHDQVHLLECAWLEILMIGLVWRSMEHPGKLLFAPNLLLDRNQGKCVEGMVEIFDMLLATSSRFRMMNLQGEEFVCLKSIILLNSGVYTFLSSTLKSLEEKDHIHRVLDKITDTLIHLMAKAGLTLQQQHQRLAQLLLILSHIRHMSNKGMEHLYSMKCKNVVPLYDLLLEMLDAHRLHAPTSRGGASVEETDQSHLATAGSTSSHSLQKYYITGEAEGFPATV
# Sequence of Aromatase (Homo sapiens) (P11511 whole entry, looked up): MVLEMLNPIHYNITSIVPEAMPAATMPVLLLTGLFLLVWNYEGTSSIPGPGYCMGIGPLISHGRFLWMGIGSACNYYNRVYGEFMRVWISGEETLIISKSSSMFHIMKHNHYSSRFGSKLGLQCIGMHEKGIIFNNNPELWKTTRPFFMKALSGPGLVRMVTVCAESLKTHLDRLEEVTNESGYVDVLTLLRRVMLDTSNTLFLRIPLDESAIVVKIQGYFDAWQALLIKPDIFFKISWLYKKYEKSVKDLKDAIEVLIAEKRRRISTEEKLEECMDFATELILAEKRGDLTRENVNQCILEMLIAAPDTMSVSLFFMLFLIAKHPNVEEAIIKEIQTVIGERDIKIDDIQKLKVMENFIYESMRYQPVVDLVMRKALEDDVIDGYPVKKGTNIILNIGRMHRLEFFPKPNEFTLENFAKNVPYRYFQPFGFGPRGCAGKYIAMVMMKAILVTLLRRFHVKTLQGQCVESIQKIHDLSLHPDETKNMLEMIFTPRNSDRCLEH
# Sequence of Aryl hydrocarbon receptor (Homo sapiens) (P35869 whole entry, looked up): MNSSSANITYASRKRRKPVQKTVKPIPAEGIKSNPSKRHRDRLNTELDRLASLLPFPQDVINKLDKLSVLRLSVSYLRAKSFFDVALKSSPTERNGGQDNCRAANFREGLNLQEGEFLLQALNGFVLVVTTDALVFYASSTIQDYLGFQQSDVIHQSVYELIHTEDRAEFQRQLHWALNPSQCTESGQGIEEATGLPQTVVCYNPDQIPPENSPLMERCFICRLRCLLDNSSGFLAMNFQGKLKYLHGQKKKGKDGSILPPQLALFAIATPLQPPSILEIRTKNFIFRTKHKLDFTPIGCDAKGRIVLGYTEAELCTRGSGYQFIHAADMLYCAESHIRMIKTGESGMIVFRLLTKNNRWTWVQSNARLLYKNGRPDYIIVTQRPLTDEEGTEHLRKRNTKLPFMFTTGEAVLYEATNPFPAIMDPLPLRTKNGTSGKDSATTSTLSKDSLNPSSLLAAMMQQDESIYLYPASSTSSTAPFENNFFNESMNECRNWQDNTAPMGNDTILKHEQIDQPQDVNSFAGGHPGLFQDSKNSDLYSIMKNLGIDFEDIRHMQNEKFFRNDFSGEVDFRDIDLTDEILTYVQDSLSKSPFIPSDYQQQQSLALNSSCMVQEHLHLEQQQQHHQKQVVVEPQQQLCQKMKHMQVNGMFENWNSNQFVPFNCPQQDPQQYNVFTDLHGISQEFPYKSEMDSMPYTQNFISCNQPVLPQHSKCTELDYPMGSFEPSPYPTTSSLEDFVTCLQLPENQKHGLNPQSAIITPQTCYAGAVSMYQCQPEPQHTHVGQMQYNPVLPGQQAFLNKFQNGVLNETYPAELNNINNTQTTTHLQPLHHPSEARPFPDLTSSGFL
Structure (SMILES),Potency [1],Potency [2],Potency [3],Potency [4],Potency [5],Potency (Aromatase (Homo sapiens)),Potency [6],Potency [7],Potency [8],outcome [9],outcome [10],Potency [11],outcome [12],outcome [13],outcome [14],Potency [15],Potency [16],Potency [17],Potency [18],outcome [19]
Cc1ccc(O)cc1,inactive,inactive,inactive,inactive,inactive,inactive,inactive,inactive,inactive,inactive,inactive,inactive,inactive,inactive,inactive,–,–,–,–,–
Nc1ccc(S(=O)(=O)Nc2nccs2)cc1,inactive,–,–,inactive,inactive,inactive,inactive,inactive,inactive,inactive,inactive,inactive,–,inactive,inactive,inactive,inactive,inactive,inactive,–
O=NO,inactive,inactive,inactive,inactive,inactive,inactive,inactive,inactive,inactive,–,–,inactive,inactive,inactive,inactive,–,–,–,–,–
O=S(=O)(O)NC1CCCCC1,inactive,inactive,inactive,inactive,inactive,inactive,inactive,inactive,inactive,–,–,inactive,inactive,inactive,inactive,–,–,–,–,inactive
CCCCCCCCCCCCCCCC(=O)O,inactive,inactive,inactive,inactive,inactive,inactive,inactive,inactive,inactive,inactive,inactive,inactive,–,inactive,inactive,–,–,–,–,–
O=S(=O)(O)c1ccc2cc(O)ccc2c1,inactive,inactive,inactive,inactive,inactive,inactive,inactive,inactive,inactive,inactive,inactive,inactive,inactive,inactive,inactive,–,–,–,–,–
CCC1(c2ccccc2)C(=O)NCNC1=O,inactive,inactive,inactive,inactive,inactive,inactive,inactive,inactive,inactive,inactive,inactive,inactive,–,inactive,inactive,–,–,–,–,–
Nc1ccc(C(=O)O)cc1,–,–,–,inactive,inactive,inactive,inactive,inactive,inactive,inactive,inactive,inactive,–,inactive,inactive,inactive,inactive,inactive,inactive,–
CC(O)CN(CCN(CC(C)O)CC(C)O)CC(C)O (configuration not stated),inactive,–,–,inactive,inactive,inactive,inactive,inactive,inactive,inactive,inactive,inactive,inactive,inactive,inactive,–,–,–,–,–
O=C(O)C(=O)O,inactive,–,–,inactive,inactive,inactive,inactive,inactive,inactive,inactive,inactive,inactive,–,inactive,inactive,–,–,–,–,–
c1ccc2[nH]ccc2c1,inactive,inactive,inactive,inactive,inactive,inactive,inactive,inactive and 30.1 µM (active) and 27.3 µM (active),inactive,inactive,inactive,inactive,inactive,inactive,inactive,–,–,–,–,inactive
